Shown are actives, neighbours in structure and some others; about 21% of the full set was active somewhere.
Cycloheximide cs = counter-screen hit for Shiga toxin inhibitors, cycloheximide; cell reporter, cycloheximide protein synthesis inhibition counterscreen; max response, %; 300,000 tested, 12% active; AID 2314; in the data active means max response mostly above about 13%, no sharp cut-off; inactive means mostly below about 14%; further: read at 38.3 µM for the half of the compounds with a filed dose
Pf growth 48h = P. falciparum growth inhibition at 48 hours (one generation); P. falciparum luciferase growth in erythrocytes, 48 h; Potency, µM (series often up to 28.7 µM), actives largely listed as inhibitors; 310,000 tested, 5.9% active; AID 504832
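Firefly luciferase activity from engineered P. falciparum reports growth; inhibitors lower the luminescent signal. Cultures contained 2% hematocrit erythrocytes at 0.1% final parasitemia.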
Pf growth 96h = P. falciparum growth inhibition at 96 hours; AID 504834; 320,000 tested, 6.9% active; Potency, µM (series often up to 28.7 µM), usual class: inhibitors; P. falciparum luciferase reporter growth, 96 h
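P. falciparum expressing integrated firefly luciferase grown in erythrocytes (2% hematocrit, 0.05% parasitemia final) with compounds for 96 hours at 37 C, 5% CO2. Growth inhibition read as loss of luminescence after adding luciferase detection reagent.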
NS1 function inh = inhibitors of influenza NS1 protein function. Potency, µM (titrated, usually from 46.1 µM). 270,000 tested, 0.4% active. AID 2326; calls by dose curve; further: actives are rising curves; nearly all actives have a fitted effect of over 50% in size
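OD600 was taken as the measure of yeast growth restored by compound in an NS1-expressing S. cerevisiae strain. Cells had been washed out of glucose medium and diluted 1:100 into galactose -URA medium, pH 6.0.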
SARS PLpro yeast = blocks SARS-CoV papain-like protease in a yeast assay | 330,000 tested, 0.19% active | AID 485353 | Potency, µM (top dose mostly 32.9 µM), actives largely listed as activators | S. cerevisiae expressing SARS-CoV PLpro, growth rescue; calls by dose curve; further: nearly all actives have a fitted effect of over 55% in size
Shiga toxin inh = blocks Shiga toxin action in Vero cells; inhibition, % at 38.7 µM; 290,000 tested, 9.2% active; Vero cells, Shiga toxin protein synthesis inhibition reporter; in the data active means inhibition mostly above about 28%, no sharp cut-off; inactive means mostly below about 43%
Large screens that a line does not name were inactive. Unless noted, the call rests on the fitted dose curve; in most records, active means well fitted inhibition curve with a large enough effect; inconclusive means small, poorly fitted or top-dose-only effect, or another doubt; inactive means no such curve, though single readings can be large or run the other way.

O=C(CN1CCN(C(=O)c2ccco2)CC1)Nc1ccc2c(c1)OCCO2	Cycloheximide cs 27, Shiga toxin inh 91
CN1CCN(c2nc(-c3cccc([N+](=O)[O-])c3)nc3ccccc23)CC1	Pf growth 48h inconclusive
Cc1ccc(NC(=S)NC2CC3CCC(C2)N3Cc2ccco2)cc1C (centres undefined)	Pf growth 48h inconclusive, Pf growth 96h 12µM
Cc1c(C(=O)NN)sc(=S)n1C	none
CCCn1nc(C(=O)OCC(=O)Nc2ncc(Cl)c(C)c2Cl)c2ccccc2c1=O	none
Cc1ccc(C(=O)N/C(=C/c2ccco2)C(=O)Nc2cccc(C(=O)O)c2)cc1	Cycloheximide cs 21.8, Pf growth 96h inconclusive, NS1 function inh inconclusive
NC(=O)c1c(NC(=O)c2cccnc2Cl)sc2c1CCCC2	none
Cc1csc(C(=O)NN)c1N(C)C	Cycloheximide cs 32, Shiga toxin inh 74
CCCC(=O)NC(=S)Nc1ccc(C(C)=O)cc1	Cycloheximide cs 55, Shiga toxin inh 57
Cc1cccc(NC(=O)c2cc(-c3ccc(C)s3)nc3ccccc23)n1	Pf growth 48h 10µM
COc1ccc(NC(=O)CSc2nc(NS(=O)(=O)c3ccccc3)cc(=O)[nH]2)cc1	Pf growth 48h inconclusive
Cc1cccc(Nc2nnc(SCC(=O)c3ccc(O)cc3O)s2)c1	Pf growth 96h inconclusive
Cn1cccc1-c1cc(C(=O)N/N=C/c2ccccc2Cl)[nH]n1	Cycloheximide cs 20, Shiga toxin inh 80
CC(C)Oc1ccccc1/C=N/NC(=O)C1CCCC1	Pf growth 96h 2.6µM
CC(OC(=O)c1cccs1)C(=O)NC1CC1 (centres undefined)	none
O=C(COc1ccc(Cl)c2cccnc12)N1CCOCC1	none (no result: Cycloheximide cs, NS1 function inh, Shiga toxin inh)
CC(=O)Nc1ccccc1C(=O)OCc1ccc(F)cc1	Cycloheximide cs 32
COc1ccc(NC(=O)CCCN2C(=O)C3CC=CCC3C2=O)cc1 (centres undefined)	Cycloheximide cs 23.9, Pf growth 96h 10.4µM, Shiga toxin inh 40.0
CCNC(=O)/C(C#N)=C/c1c(N2CCN(Cc3ccc4c(c3)OCO4)CC2)nc2c(C)cccn2c1=O	Pf growth 48h 7.38µM, Pf growth 96h 3.7µM
Cc1ccc(C(=O)Nc2cccc(C(F)(F)F)c2)cc1Nc1ccccn1	Pf growth 48h inconclusive
Nc1cccc(-c2ccc(CO)o2)c1	Cycloheximide cs 31, Shiga toxin inh 68
COC(=O)c1c(NC(=O)CSc2nc3ccccc3c(=O)n2-c2ccccc2)sc(C)c1C	Pf growth 48h inconclusive, Pf growth 96h 9.3µM
O=c1cnn(Cc2c(Cl)cccc2Cl)c2ccccc12	Pf growth 48h 13.1µM, Pf growth 96h 9.28µM
O=C(c1ccc(Cl)nc1)N1CCN(S(=O)(=O)c2ccccc2)CC1	none
CCCn1nc(C(=O)NNC(=O)Cc2ccc(S(=O)(=O)N3CCOCC3)s2)c2ccccc2c1=O	Pf growth 48h 12µM, Pf growth 96h inconclusive (no result: Cycloheximide cs, NS1 function inh, Shiga toxin inh)
CCN(CC)CCN(Cc1cc2cc3c(cc2[nH]c1=O)OCO3)C(=S)NCCOC	none (no result: Shiga toxin inh)
Cc1ccc2cc3cc(C(=O)N4CC(C)CC(C)C4)oc3nc2c1 (centres undefined)	Cycloheximide cs 27, Pf growth 48h inconclusive, Shiga toxin inh 41 (no result: Pf growth 96h)
CC(C)(C)c1ccc(S(=O)(=O)NCc2ccc(C(=O)NCC3CCCO3)cc2)cc1 (centres undefined)	Pf growth 48h inconclusive
COc1cccc(C(=O)NCCS(=O)(=O)N2CCC3(CC2)OCCO3)c1	none (no result: Cycloheximide cs, NS1 function inh, Shiga toxin inh)
CC(=O)NC(c1ccco1)c1cc(Br)c2cccnc2c1O (centres undefined)	Pf growth 48h inconclusive, Pf growth 96h inconclusive (no result: Cycloheximide cs, NS1 function inh, Shiga toxin inh)
O=C(COc1cccc(C(F)(F)F)c1)NCC(c1ccco1)N1CCCCC1 (centres undefined)	Pf growth 48h 15µM, Pf growth 96h inconclusive (no result: Cycloheximide cs, NS1 function inh, Shiga toxin inh)
Cc1ccc(NC(=O)N2CCN(C)CC2)cc1NC(=O)N1CCN(C)CC1	Cycloheximide cs 11.7
CC(C)CC(=O)NC(=S)Nc1ccc(CN2CCOCC2)cc1	Pf growth 96h inconclusive, Shiga toxin inh 33
CCOC(=O)c1cccnc1SCC(=O)Nc1ccc(C)cc1	Cycloheximide cs 21.9 (no result: NS1 function inh)
CCc1nc2ccccc2n1Cc1cc(=O)n2cc(C)ccc2n1	Pf growth 96h 1.65µM
O=C(COC(=O)c1ccc(F)c(S(=O)(=O)N2CCOCC2)c1)Nc1ccc2c(c1)OCO2	none (no result: Cycloheximide cs, NS1 function inh, Shiga toxin inh)
COc1ccc(NC(=O)Cc2c(SC)c3ccccc3n2Cc2ccccc2)cc1	Pf growth 48h 11.7µM, Pf growth 96h 7.38µM
CN(C(=O)CN1C(=O)c2ccccc2S1(=O)=O)C1CCCCC1	none (no result: Cycloheximide cs, Pf growth 48h, Pf growth 96h, NS1 function inh, Shiga toxin inh)
CCOC(=O)CC(=O)CSc1nc2sc(C)cc2c(=O)n1Cc1ccco1	Pf growth 48h 4.65µM (no result: Pf growth 96h)
Cc1cc(/C=C(\C#N)C(=O)N2CCOCC2)c(C)n1C1CCCC1	Cycloheximide cs 26
O=C1c2ccccc2C(Nc2ccc3c(c2)OCCO3)N1c1ccccn1 (centres undefined)	Cycloheximide cs 41, Pf growth 48h 9.3µM, Shiga toxin inh 70
CCCn1nc(C(=O)NNC(=O)c2cc(S(=O)(=O)NC)ccc2Br)c2ccccc2c1=O	none (no result: Cycloheximide cs, NS1 function inh, Shiga toxin inh)
CC(C)(C)c1ccccc1NC(=S)NC1CCCCC1	Pf growth 48h inconclusive, Pf growth 96h 9.3µM, SARS PLpro yeast inconclusive (no result: NS1 function inh)
COc1ccc(OC)c(NC(=O)Nc2nnc(N3CCC(C)CC3)s2)c1	Pf growth 96h inconclusive
O=C(CSc1nc2ccccc2[nH]1)N/N=C/c1ccco1	Cycloheximide cs 24, Shiga toxin inh 62
CCCCn1c(N)c(N(Cc2ccccc2OC)C(=O)c2sccc2C)c(=O)[nH]c1=O	none (no result: Cycloheximide cs, NS1 function inh, Shiga toxin inh)
COc1c(O)ccc2c1CN1CCc3cc4c(cc3[C@@H]1C2)OCO4	none (no result: Cycloheximide cs, Pf growth 48h, Pf growth 96h, SARS PLpro yeast, Shiga toxin inh)
Cc1ccc(N2C(=O)NC(=O)/C(=C/C=C/c3ccco3)C2=O)cc1	Cycloheximide cs 24, Shiga toxin inh 26
O=C(Cn1cnc2cc(Cl)ccc2c1=O)Nc1ccc2c(c1)OCO2	Pf growth 96h inconclusive
O=C(NN=C(Cc1ccccc1)Cc1ccccc1)c1ccccc1O	Pf growth 96h inconclusive (no result: NS1 function inh)
CCCCc1nc(S(=O)(=O)c2ccc(Cl)cc2)c(N2CCOCC2)o1	Cycloheximide cs 27, Shiga toxin inh 34
COc1ccc(CN(C(=O)/C=C/c2ccco2)C2CCS(=O)(=O)C2)cc1 (centres undefined)	none
CN1CCN(S(=O)(=O)c2cccc(C(=O)N3CCN(c4ccccc4)CC3)c2)CC1	none (no result: Cycloheximide cs, Pf growth 48h, Pf growth 96h, NS1 function inh, Shiga toxin inh)
Cc1nn(-c2ccccc2)c(NC(=O)c2cccs2)c(-c2ccccc2)c1=O	none

Source: PubChem BioAssay
